Results filed as inconclusive are left out. Values without a mark were called inactive. Active and inactive are the calls of the source. The call rests on the fitted dose curve; in most records, active means well fitted inhibition curve with a large enough effect; inconclusive means small, poorly fitted or top-dose-only effect; inactive means flat fitted curve, though single readings scatter.

Sequence of Luciferin 4-monooxygenase (Photinus pyralis) (P08659 whole entry, looked up): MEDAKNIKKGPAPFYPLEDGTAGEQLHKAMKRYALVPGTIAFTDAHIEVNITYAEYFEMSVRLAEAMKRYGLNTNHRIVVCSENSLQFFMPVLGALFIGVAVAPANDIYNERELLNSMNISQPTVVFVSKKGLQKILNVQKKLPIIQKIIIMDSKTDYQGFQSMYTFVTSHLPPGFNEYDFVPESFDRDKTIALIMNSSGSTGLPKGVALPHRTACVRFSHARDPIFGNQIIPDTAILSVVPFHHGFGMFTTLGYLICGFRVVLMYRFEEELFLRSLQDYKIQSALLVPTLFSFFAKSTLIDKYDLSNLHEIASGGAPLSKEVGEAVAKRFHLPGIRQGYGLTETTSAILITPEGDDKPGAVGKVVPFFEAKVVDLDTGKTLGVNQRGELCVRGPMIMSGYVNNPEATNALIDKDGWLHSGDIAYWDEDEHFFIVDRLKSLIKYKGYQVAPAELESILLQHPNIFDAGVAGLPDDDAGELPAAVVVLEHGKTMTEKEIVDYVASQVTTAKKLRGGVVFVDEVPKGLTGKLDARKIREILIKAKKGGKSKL

The assay concerns the target Luciferin 4-monooxygenase (Photinus pyralis) (UniProt P08659). Nature of the assay: FLuc inhibitory activity for the follow-up compounds in a biochemical assay with 1mM D-luciferin. Particulars: purified FLuc, luminescence; series mostly up to 57.5 µM; activity change, negative = inhibition: at the top concentration. An excerpt: NCGC Assay Overview: Firefly (Photinus pyralis) luciferase is one of the most commonly used transcriptional reporters. It is considered one of the more dynamically responsive reporters - that is, responsive to changes in reporter transcription - as it requires no post-translational modifications and is enzymatically active directly after protein synthesis (Wood, 1998). With no endogenous expression in mammalian cells and without the requirement of external excitation, it offers very little background signal, thus generally providing excellent signal to background for most assays. Previous profiling work to determine the prevalence of compounds that affect FLuc enzymatic activity (PubChem AID 411) identified that ~3% of the MLSMR library (then at ~72K) inhibited FLuc. […] Of the compounds identified in this profile that inhibited FLuc, 151 compounds were selected for further analysis, in an effort to better understand their mode of inhibiting FLuc. The assay described here was to determine the activity of the compounds in a FLuc assay that contained a KM concentration of ATP and a high concentration (1mM) of D-luciferin.
NCGC Assay Protocol Summary: Reagents: 50mM Tris acetate, pH 7.5; 10mM Mg acetate; 1mM D-luciferin (Sigma #L9504); 10uM ATP; 0.01% Tween-20; 0.05% BSA; 10nM P. pyralis luciferase (Sigma #L9506) Control compounds used were two known firefly luciferase inhibitors (3-(5-(3-chlorophenyl)-1,2,4-oxadiazol-3-yl)benzoic acid and 5-(2-fluorophenyl)-3-phenyl-1,2,4-oxadiazole), and DMSO. Three microliters containing firefly luciferase substrates in buffer (final concentrations: 50mM Tris acetate, pH 7.5, 10mM Mg acetate, 0.01% Tween-20, 0.05% BSA, 1mM D-luciferin, 10uM ATP) are dispensed into each well of a Greiner white, solid-bottom 1536-well format plate using a flying reagent dispenser (FRD). These assay plates were then treated with 23nL of compound or DMSO using a Kalypsys pin tool, which allows for delivery of a 12-point intraplate titration of each compound to the assay plate (quantitative HTS), with a final compound concentrations ranging from approximately ~60uM to 0.3nM. One microliter of firefly luciferase in […] Tris-acetate buffer was then delivered by FRD to each well for a final enzyme concentration of 10nM. Luciferase activity was then measured using a ViewLux CCD imager (PerkinElmer), with an average exposure time of 2-30 seconds (2X binning, medium/high gain).
As for `NC(=O)Cc1ccc2sc(-c3ccccc3)nc2c1`, the Potency is 13 µM (active).
`COc1cc(C(=O)Nc2cc(C)c(O)c(-c3nc4ccccc4s3)c2)cc(OC)c1OC`: the “activity change, negative = inhibition” value is 7.61%.
Still for that read-out and setting: the same measure for `CN(C)S(=O)(=O)c1ccc(C(=O)Nc2cccc(C(=O)O)c2)cc1`: -19.5%.
Take `COc1ccc(C(=O)Nc2nc3ccc(OC)cc3s2)cc1`: the Potency was 5.17 µM (active).
Same read-out and setting: the same measure for `Cc1ccc(C(=O)Nc2cccc(C(=O)O)c2)cc1S(=O)(=O)N1CCCCC1`: 4.11 µM (active).
For the compound `Cc1ccc(S(=O)(=O)N2CCOCC2)cc1C(=O)Nc1ccccc1C(=O)O`, the “activity change, negative = inhibition” value was -7.96%.
For `COc1ccc(C(=O)Nc2ccccc2C(=O)Nc2ccccc2C(=O)O)cc1`, the Potency was 1.63 µM (active).
Regarding `CN=c1scc(-c2ccccc2F)n1/N=C/c1ccc[nH]1`, the Potency is 0.0819 µM (active).
On to `COc1ccc2nc(NC(=O)c3nc(S(=O)(=O)Cc4ccc(C)cc4)ncc3Cl)sc2c1`, for which the “activity change, negative = inhibition” value is 0.938%.
Still for that read-out and setting: the figure for `O=C(O)c1cccc(NC(=O)c2cccc(S(=O)(=O)Nc3cccc(F)c3)c2)c1` is -4.54%.
In the case of `CC(=O)Oc1ccc(C(=O)Nc2ccccc2C(=O)Nc2cccc(C(=O)O)c2)cc1`, the Potency was 16.3 µM (active).
Regarding `CC(C)Oc1ccc(C(=O)Nc2ccc(-c3nc4ccccc4s3)cc2)cc1`, the “activity change, negative = inhibition” value was 4.02%.
Same read-out and setting: the figure for `O=C(Nc1ccccc1C(=O)O)c1cccc(S(=O)(=O)Nc2ccc(Br)cc2)c1` is -16.9%.
With `Cc1ccc2nc(-c3ccc(NC(=O)CN4CCN(C(=O)c5ccco5)CC4)cc3)sc2c1`, the Potency was 14.6 µM (active).
On to `O=S(=O)(c1ccc(-c2nc3ccccc3s2)cc1)N1CCCC1`, for which the “activity change, negative = inhibition” value is -18.8%.
Same read-out and setting: the same measure for `CC(C)c1ccc(C(=O)Nc2ccc(-c3nc4ccccc4s3)c(Cl)c2)cc1`: -7.4%.
On to `CCOc1ccc2nc(NC(=O)c3cc([N+](=O)[O-])ccc3N3CCOCC3)sc2c1`, for which the “activity change, negative = inhibition” value was 0%.
In the case of `COc1ccc(C(=O)Nc2ccccc2C(=O)N/N=C/c2ccc(O)c(OC)c2)cc1`, the Potency was 0.0103 µM (active).
For `COc1ccc2nc(NC(=O)CCc3ccc(OC)c(OC)c3)sc2c1`, the “activity change, negative = inhibition” value was -15.1%.
On the same count and under the same terms, the figure for `Cc1ccc(NS(=O)(=O)c2ccc(Cl)c(C(=O)Nc3cccc(C(=O)O)c3)c2)cc1` is -7.82%.
For the compound `Oc1ccc(-c2nc3ccccc3s2)c(O)c1`, the Potency is 16.3 µM (active).
The same measure, in the same setting: the figure for `O=C(Nc1ccccc1C(=O)O)c1cccc(NC(=O)c2ccc(Br)o2)c1` is 20.6 µM (active).
With `CCOC(=O)N1CCN(CC(=O)Nc2nc3ccc(OC)cc3s2)CC1`, the “activity change, negative = inhibition” value was -4.7%.
Take `Cc1ccc(C(=O)Nc2cccc(C(=O)O)c2)cc1`: the Potency was 4.11 µM (active).
On the same count and under the same terms, the figure for `Nc1ccc(C(=O)Nc2ccccc2C(=O)O)cc1` is 20.6 µM (active).
In the case of `COc1ccc(C(=O)Nc2cccc(C(=O)O)c2)cc1S(=O)(=O)N1CCCC1`, the “activity change, negative = inhibition” value was -20.1%.
In the case of `Cc1c(NC(=O)c2cccs2)cccc1-c1nc2ccccc2s1`, the Potency is 14.6 µM (active).
Still for that read-out and setting: the figure for `Nc1ccc(-c2nc3ccc(C(=O)O)cc3s2)cc1` is 1.16 µM (active).
With `O=C(Nc1ccc(Cl)cc1-c1nc2ccccc2s1)c1ccco1`, the “activity change, negative = inhibition” value is -9.53%.
Still for that read-out and setting: the same measure for `COc1ccc2nc(NC(=O)CCc3nc(-c4ccccc4F)no3)sc2c1`: -3.48%.
As to `O=C(Nc1ccccc1C(=O)O)c1ccc(NC(=O)C2CCCCC2)cc1`, the Potency was 16.3 µM (active).
As to `COc1cc(OC)cc(C(=O)Nc2ccc(-c3nc4ccccc4s3)c(C)c2)c1`, the “activity change, negative = inhibition” value was -10.4%.
In the case of `O=C(COC(=O)c1ccccc1[N+](=O)[O-])c1ccc2c(c1)OCO2`, the Potency is 0.0461 µM (active).
`O=C(O)c1cccc(NC(=O)c2cccc(S(=O)(=O)N3CCc4ccccc4C3)c2)c1`: the “activity change, negative = inhibition” value was -21.1%.
On to `CCCC(=O)Nc1nc2ccc(OCC)cc2s1`, for which the Potency was 29.1 µM (active).
Consider `COc1cccc(-c2nc3ccccc3s2)c1`, for which the Potency is 5.17 µM (active).
With `COc1ccc(C(=O)Nc2ccccc2-c2nc3ccccc3s2)c(OC)c1`, the “activity change, negative = inhibition” value was -4.07%.
As to `O=C(Nc1ccc(-c2nc3ccccc3s2)cc1)C1=COCCO1`, the Potency was 0.366 µM (active).

For the origin of these results see PubChem BioAssay AID602365 (National Center for Advancing Translational Sciences (NCATS), 2012).
